Compound activity from PubChem.
RXFP1 agonist: agonists of human relaxin receptor RXFP1; HEK293T-RXFP1 cAMP TR-FRET, 30 min; response scale: percent of porcine relaxin response, buffer zero; Q9HBX9; Potency, µM (series often up to 57.5 µM), without a hit: top-dose activation, usual class: activators; hit rate 0.3% among 370,000; also: potency is read from the fitted curve at half-maximal effect; % is scaled to controls: 0 for no effect and ±100 for the full control effect; nearly all actives have a fitted effect of over 60% in size
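HEK293T cells stably expressing RXFP1 were pretreated with the PDE4 inhibitor Ro 20174, exposed to compounds for 30 min at 37C, lysed, and cAMP was read by TR-FRET. Data normalized to buffer (basal) and 29 nM porcine relaxin (100%).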
IL2 activator: activators of IL-2; IL-2 activation reporter assay, cell-based qHTS; stimulated with anti-CD3/CD4/CD28 beads; in transgenic mouse T cells; activation, % (series mostly up to about 46 µM); hit rate 0.065% among 360,000; AID 652025; in the data active = activation above about 50%; inconclusive = mostly about 30% to 49%; also: 0% is about no effect
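Using fluorescent plate cytometry, EGFP and DsRed are detected in transgenic mouse T cells stimulated 18 h at 37 degrees C with antibody-coated beads after 60 min compound pretreatment.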
NPSR antagonist: neuropeptide S receptor (human) antagonism, cAMP | Potency, µM (highest dose often 38.3 µM), for inactives: at the highest dose activity change, negative = inhibition, usual class: inhibitors | AID 1461 | CHO-NPSR cells, cAMP TR-FRET, antagonist mode | hit rate 1% among 220,000 | Q6W5P4; also: potency is read from the fitted curve at half-maximal effect; % is scaled to controls: 0 for no effect and ±100 for the full control effect; nearly all actives have a fitted effect of over 50% in size
Target sequence (Q6W5P4 whole entry, looked up): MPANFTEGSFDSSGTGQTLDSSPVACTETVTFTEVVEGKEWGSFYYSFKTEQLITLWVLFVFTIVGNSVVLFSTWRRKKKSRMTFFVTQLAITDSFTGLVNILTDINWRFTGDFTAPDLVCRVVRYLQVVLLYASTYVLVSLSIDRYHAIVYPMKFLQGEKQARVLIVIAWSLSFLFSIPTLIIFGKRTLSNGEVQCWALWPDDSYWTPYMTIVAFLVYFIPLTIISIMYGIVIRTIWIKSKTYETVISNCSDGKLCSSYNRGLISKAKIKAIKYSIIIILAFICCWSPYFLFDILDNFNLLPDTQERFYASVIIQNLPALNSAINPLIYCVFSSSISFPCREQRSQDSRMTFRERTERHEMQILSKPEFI
BRCA1 expr up: increases BRCA1 expression; MCF7-BRCA1-FFLuc reporter, luminescence, 48 h; response scale: scaled: vehicle 0%, 10 µM genistein 100%; Potency, µM (top dose mostly 46.1 µM), without a hit: at the top dose activation, hits mostly activators; hit rate 1.1% among 380,000; AID 624202; also: potency is read from the fitted curve at half-maximal effect; nearly all actives have a fitted effect of over 80% in size
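MCF7-BRCA1-FFLuc cells, 2000/well in phenol-red-free MEM, attached 2 h then treated 48 h at 37 C. Luciferase luminescence read 15 min after reagent; normalized to genistein maximum activation (10microM) and DMSO, concentration-response fitted.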
Giardia killer: Giardia lamblia killing. hit rate 0.15% among 340,000. Giardia lamblia trophozoite viability. activity change, % at 7.66 µM, hits read low; in the data active = activity change below about -80%; inconclusive = between about -30% and that limit;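 also: parasites exposed to compound for two days anaerobically before the ATP read; % is scaled to controls: 0 for no effect and ±100 for the full control effect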
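Trophozoite viability was measured as ATP-dependent luminescence, read 15-30 min after reagent addition. Before that, parasites at 100 cells/well were exposed to compounds for 48 h, anaerobically, at 37 deg C.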
RXFP1 antagonist: RXFP1 (human) relaxin receptor antagonism; HEK293-RXFP1, relaxin-stimulated cAMP HTRF, 30 min; hits give low values; activity change, negative = inhibition, % at 57.5 µM; Q9HBX9; hit rate 0.59% among 350,000;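 active = activity change of -60% or lower, but not beyond a set lower limit; inconclusive = change between -60% and -40%, or beyond the set limit; inactive = change above -40%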; also: % is scaled to controls: 0 for no effect and ±100 for the full control effect
Starred values were filed as active, the others as inactive; [ ] = dose if it differs, or a comment. Shown are actives, neighbours in structure and some others; about 1.9% of the full set was active somewhere. Unless noted, calls follow the shape of the dose curve; as a rule, active = well fitted curve in the direction sought with a large enough effect; inconclusive = small, poorly fitted or top-dose-only effect, or another doubt; inactive = no such curve, though single readings can be large; an effect the other way counts as inactive or inconclusive.

`CC1CC(C)CN(CCCn2c(=S)[nH]c3ccccc3c2=O)C1` (configuration not stated) gave RXFP1 agonist 0%, IL2 activator 1, NPSR antagonist -1%[46.1 µM], BRCA1 expr up 3%, Giardia killer -6 and RXFP1 antagonist -11.
For O=C(CN1C(=O)/C(=C/c2ccc(C(F)(F)F)cc2)Sc2ccccc21)NCCCN1CCOCC1 the results were RXFP1 agonist 0%, IL2 activator 8, BRCA1 expr up -3%, Giardia killer -4 and RXFP1 antagonist -109*.
Screening CN(CCc1cnn(C)c1)C(=O)CCc1nnc(CCCc2ccccc2)o1 returned RXFP1 agonist -1%, IL2 activator -3, NPSR antagonist -16%, BRCA1 expr up 40%, Giardia killer inconclusive and RXFP1 antagonist 11.
O=C(N/N=C\c1ccc(-c2ccc([N+](=O)[O-])cc2)o1)c1ccc2c(c1)OCO2 was read as RXFP1 agonist -3%, IL2 activator 1, NPSR antagonist 1%, BRCA1 expr up -10% and Giardia killer 19.
`CCc1ccc(C2N=C(N)Nc3nc4ccccc4n32)cc1` (configuration not stated) gave RXFP1 agonist 0% and BRCA1 expr up -10%.
O=C(Nc1ccc2[nH]ncc2c1)c1ccccc1Cl was read as RXFP1 agonist 0%, IL2 activator -3, BRCA1 expr up 2.8µM*, Giardia killer inconclusive and RXFP1 antagonist -5.
COc1ccc2c(c1)CCc1c(C(=O)NCCN3CCOCC3)noc1-2 was read as RXFP1 agonist 3%, IL2 activator 0, NPSR antagonist -5%[46.1 µM], BRCA1 expr up -39%, Giardia killer -1 and RXFP1 antagonist 0.
For Cc1nc2ccc(NC(=O)c3ccc(S(=O)(=O)N(C)C)cc3)cc2s1 the results were RXFP1 agonist 4%, IL2 activator 4, NPSR antagonist -7%, BRCA1 expr up -1%, Giardia killer 4 and RXFP1 antagonist -2.
`Cc1c(C(=O)N(Cc2ccccc2F)C2CCS(=O)(=O)C2)oc2ccc(F)cc12` (configuration not stated) gave RXFP1 agonist 2% and RXFP1 antagonist -37.
Screening CCOc1ccccc1Oc1coc2cc(O)ccc2c1=O returned RXFP1 agonist 3%, IL2 activator -1, NPSR antagonist -14%[46.1 µM], BRCA1 expr up 24%, Giardia killer -28 and RXFP1 antagonist 2.
`COc1ccccc1N1CCN(C(=O)CCCCCn2c(=S)[nH]c3cc4c(cc3c2=O)OCO4)CC1` gave IL2 activator -1, BRCA1 expr up -3% and RXFP1 antagonist -78*.
`COc1ccc(C=C2C=C(C(C)(C)C)C(=O)C(C(C)(C)C)=C2)cc1OC` gave RXFP1 agonist 0%, IL2 activator -1, BRCA1 expr up -57%, Giardia killer -14 and RXFP1 antagonist -88*.
For CCCN1CNc2c(c(=O)[nH]c(=S)n2CCc2cc(C)ccc2C)C1 the results were BRCA1 expr up 0% and Giardia killer -21.
O=c1oc2ccc(Br)cc2cc1-c1nc2c(s1)CCc1ccccc1-2 was read as BRCA1 expr up -18% and Giardia killer 4.
`CCOC(=O)N1CCN(C(=O)c2ccc(Cn3c(=S)[nH]c4cc5c(cc4c3=O)OCO5)cc2)CC1` gave RXFP1 agonist -1%, IL2 activator 1, NPSR antagonist inconclusive, BRCA1 expr up -71%, Giardia killer 21 and RXFP1 antagonist -92*.
O=[N+]([O-])C(/C=C(/Cl)[N+](=O)[O-])=C(N1CCCCC1)N1CCCCC1 was read as RXFP1 agonist -1%, IL2 activator 1, NPSR antagonist inconclusive, BRCA1 expr up -17%, Giardia killer -94* and RXFP1 antagonist 1.
O=C(C[n+]1cccc2cc(Cl)ccc21)c1ccc2ccccc2c1 was read as BRCA1 expr up -58%.
Screening O=C(C=C=Nc1ccccc1)C(=O)N=C=Cc1ccccc1 returned RXFP1 agonist -2%, IL2 activator -4, NPSR antagonist inconclusive, BRCA1 expr up -73%, Giardia killer 7 and RXFP1 antagonist -61*.
Screening CCOC(=O)c1cc2c(=O)n3ccccc3nc2n(Cc2ccco2)c1=NC(=O)c1ccccc1OCC returned RXFP1 agonist 28µM*, IL2 activator 2, NPSR antagonist -28%, BRCA1 expr up -12%, Giardia killer 22 and RXFP1 antagonist -5.
COc1ccccc1C(=O)Nc1ccccc1N1CCN(S(C)(=O)=O)CC1 was read as RXFP1 agonist -1%, IL2 activator 0, NPSR antagonist inconclusive, BRCA1 expr up -24%, Giardia killer 0 and RXFP1 antagonist -8.
For COc1ccc2[nH]c(=O)c(-c3noc(-c4ccccc4)n3)cc2c1 the results were RXFP1 agonist -1%, IL2 activator 1, NPSR antagonist -12%[46.1 µM], BRCA1 expr up 5.6µM*, Giardia killer 13 and RXFP1 antagonist -6.
Screening O=C(CN1C(=O)COc2ccc(S(=O)(=O)N3CCCCCC3)cc21)Nc1cccc(Cl)c1 returned RXFP1 agonist 4% and RXFP1 antagonist 3.
For Cc1cc2ccccn2c1C(=O)c1cccc([N+](=O)[O-])c1 the results were RXFP1 agonist -1%, IL2 activator -2, NPSR antagonist -8%, BRCA1 expr up -38%, Giardia killer 5 and RXFP1 antagonist -11.
Screening Cc1cc(/C=C2/C(=N)N3C(=NC2=O)SN=C3S(C)(=O)=O)c(C)n1-c1ccc(F)cc1 returned RXFP1 agonist -1%, IL2 activator 1, NPSR antagonist -41%, BRCA1 expr up 7.9µM*, Giardia killer -2 and RXFP1 antagonist 0.
`CN(C)c1ccc(/C=C/c2ccnc3cc(Cl)ccc23)cc1` gave BRCA1 expr up -49%.
For CCOc1cc(-c2noc(-c3cccnc3)n2)ccc1OC the results were RXFP1 agonist -2%, IL2 activator -1, NPSR antagonist -17%[46.1 µM], BRCA1 expr up 36%, Giardia killer -4 and RXFP1 antagonist -3.
For CCCS/C(N)=N/N=C/c1cc(C)ccc1O the results were RXFP1 agonist 2%, IL2 activator 0, NPSR antagonist -3%[46.1 µM], BRCA1 expr up inconclusive, Giardia killer -5 and RXFP1 antagonist 2.
O=C(/C(=C/O)N=Nc1ccc(Cl)cc1)c1ccncc1 was read as RXFP1 agonist 1%, IL2 activator -3, NPSR antagonist inconclusive, BRCA1 expr up -72%, Giardia killer 3 and RXFP1 antagonist -27.
CC(C)(C)c1ccc(C(=O)Nc2onc3c2CCCC3)cc1 was read as RXFP1 agonist -1% and RXFP1 antagonist -60*.
Cc1ccc(-n2c(=O)c3ccc(C(=O)NCc4ccccc4Cl)cc3n(CC(=O)Nc3cccc(F)c3)c2=O)cc1 was read as RXFP1 agonist 12% and BRCA1 expr up 2%.
`COC(=O)c1sc(NC(=S)NC(=O)c2ccccc2F)nc1C` gave RXFP1 agonist 35µM*, IL2 activator 1, NPSR antagonist 13µM*, BRCA1 expr up inconclusive, Giardia killer 0 and RXFP1 antagonist -4.
`c1ccc(-c2ccc(-c3ccccn3)s2)nc1` gave RXFP1 agonist 6%, IL2 activator -1, NPSR antagonist 13%, BRCA1 expr up 25%, Giardia killer -20 and RXFP1 antagonist -11.
